Compound activity (PubChem)
CHT PAM: CHT positive allosteric modulators, primary screen, cell-based, membrane potential dye, choline EC20. High affinity choline transporter 1 (Homo sapiens), Q9GZV3. CHT-expressing cells; active compounds read high; LV-AA mutant CHT in HEK293 cells. B-score at 10 µM. 310,000 compounds, 0.49% hits;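 active = initial fluorescence not abnormally high and integrated response B-score, plate-corrected, over 3 SD above library mean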
IDE cell activ: human IDE activators in live cells, primary screen, fluorescence polarization, HEK cells, FAbeta-B substrate; FAbeta-B cleavage; 0% vehicle, 100% cell-free pure enzyme wells; activation, % at 5.96 µM; Insulin-degrading enzyme (Homo sapiens), P14735; 340,000 compounds, 0.073% hits;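 active = activation above the mean of all tested compounds plus 3 SD, set per screening campaign, cut at about 17% in these data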
TMEM16A act: TMEM16A chloride channel activators or potentiators, primary screen, cell-based, HTS. B-score at 10 µM. AID 623877, 2012. 340,000 compounds, 0.3% hits. Anoctamin-1 (Mus musculus), Q8BHY3. HEK293 TMEM16A/YFP-H148Q/I152L, iodide quench fluorescence; active compounds read low;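 active = fluorescence-ratio B-score plate-corrected deviation score at least 3 library SD below zero, with starting fluorescence score within 5 deviations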;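 also: channel opened by trigger with iodide after compound preincubation; score built on the fluorescence ratio of max minus min over baseline; more negative score means more quench and so TMEM16A activation or potentiation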
Target sequence (Q8BHY3 whole entry, looked up): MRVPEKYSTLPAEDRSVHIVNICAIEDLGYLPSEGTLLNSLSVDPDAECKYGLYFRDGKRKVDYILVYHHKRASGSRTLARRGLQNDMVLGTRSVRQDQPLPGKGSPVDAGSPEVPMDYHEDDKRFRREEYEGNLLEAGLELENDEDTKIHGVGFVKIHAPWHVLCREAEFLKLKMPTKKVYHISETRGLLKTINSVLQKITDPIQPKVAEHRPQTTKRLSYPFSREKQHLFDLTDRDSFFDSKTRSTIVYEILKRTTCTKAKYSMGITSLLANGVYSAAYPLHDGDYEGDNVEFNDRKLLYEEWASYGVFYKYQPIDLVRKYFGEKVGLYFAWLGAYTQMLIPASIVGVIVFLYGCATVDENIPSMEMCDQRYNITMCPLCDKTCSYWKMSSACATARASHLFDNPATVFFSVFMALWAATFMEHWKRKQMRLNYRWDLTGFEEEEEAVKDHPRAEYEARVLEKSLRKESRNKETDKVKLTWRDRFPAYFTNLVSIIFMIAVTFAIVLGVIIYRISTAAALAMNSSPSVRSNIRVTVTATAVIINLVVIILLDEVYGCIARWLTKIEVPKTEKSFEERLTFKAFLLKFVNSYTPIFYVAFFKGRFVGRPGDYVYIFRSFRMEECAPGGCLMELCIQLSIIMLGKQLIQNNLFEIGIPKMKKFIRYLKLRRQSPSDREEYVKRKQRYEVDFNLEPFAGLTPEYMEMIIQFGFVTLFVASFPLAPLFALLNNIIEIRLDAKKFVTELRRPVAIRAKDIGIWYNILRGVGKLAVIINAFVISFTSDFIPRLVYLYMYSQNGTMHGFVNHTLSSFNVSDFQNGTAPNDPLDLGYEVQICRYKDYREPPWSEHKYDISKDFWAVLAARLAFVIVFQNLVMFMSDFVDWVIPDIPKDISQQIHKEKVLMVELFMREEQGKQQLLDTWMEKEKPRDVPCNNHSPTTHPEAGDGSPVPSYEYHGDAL
IDE cell inh: human IDE inhibitors in live cells, primary screen, fluorescence polarization, HEK cells, FAbetaB substrate; Insulin-degrading enzyme (Homo sapiens), P14735; FAbetaB cleavage; inhibition, % at 5.59 µM; 320,000 compounds, 0.41% hits;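 active = percent inhibition above the average of all tested compounds plus 3 SD, set per screening campaign, cut at about 16% in these data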;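 also: IDE supplied by intact live HEK cells; FP after avidin binding of uncleaved biotin substrate so inhibition keeps polarization high; 0% = DMSO wells and 100% = 60 µM reference IDE inhibitor Ii1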
TMEM16A inh: TMEM16A chloride channel inhibitors, primary screen, cell-based, HTS. HEK293 TMEM16A/YFP iodide influx fluorescence, ionomycin. normalized B-score (activity score, 25-100; higher = stronger inhibition) at 10 µM. 310,000 compounds, 1.2% hits;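 active = ratio plate-corrected score three or more library SD toward inhibition, starting fluorescence score within five deviations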;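 also: score derived from kinetic fluorescence span divided by baseline fluorescence per well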
CHT block: inhibitors of human choline transporter CHT; High affinity choline transporter 1 (Homo sapiens), Q9GZV3; CHT-expressing cells, membrane potential dye, choline response; active compounds read low; B-score at 10 µM; 310,000 compounds, 0.86% hits; AID 488975, 2010;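 active = B-score over 3 SD under the library average, and starting fluorescence ratio not unusually high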;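 also: choline stimulus applied at its EC90 after an EC20 pre-addition; B-score computed on integrated fluorescence ratio after choline addition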
CHT block conf: CHT inhibitors, confirmation, cell-based, membrane potential dye, duplicate; 2,400 compounds, 70% hits; shares compounds with CHT block; AID 493221, 2011; CHT-expressing cells, choline membrane potential dye; LV-to-AA substituted CHT, HEK293 cells; CHT activity remaining % of control (active compounds read low), % at 10 µM;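 active = choline transporter activity left, mean of duplicates at 10 µM, below buffer-only control mean minus 3 SD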;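 also: depolarization triggered by choline at its EC90 following an EC20 pre-addition; 0% = hemicholinium-3 full block and 100% = buffer-only control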
HEK293 CHT ctr: membrane potential effects in parental HEK293, counter-screen for CHT inhibitor project, cell-based, membrane potential dye; choline response; active = decrease or increase beyond buffer ±3SD; shares compounds with CHT block; AID 493222, 2011; 2,400 compounds, 4% hits; membrane potential ratio readout (active if shifted either direction beyond buffer ±3SD; no single direction) at 10 µM;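 also: parental cells lack the transporter so any hit is non-specific; ratio is peak minus trough fluorescence over baseline after EC90 choline challenge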
The depositor's hits bear a star; i = inactive; · = no result given. Rows were chosen to be rich in hits. Some 2.7% of all compounds tested hit in one or more screens of this group.

SMILES	CHT PAM	IDE cell activ	TMEM16A act	IDE cell inh	TMEM16A inh	CHT block	CHT block conf	HEK293 CHT ctr
COc1cccc(NC(=O)CN(C)C(=O)CCCc2nc3ccccc3c(=O)[nH]2)c1	·	1	i	4	·	·	·	·
O=C(Cn1ncc2c3ccccc3n(Cc3ccccc3)c2c1=O)NCCCN1CCCC1	i	2	i	-1	i	-9*	25%*	i
CCCOc1ccc(C(=O)NNC(=O)CCNC(=O)c2ccco2)cc1OC	i	5	i	0	i	i	·	·
CC1CCCCC1NC(=O)c1ccc2c(c1)[nH]c(=O)n2C1CCCC1 (configuration not stated)	i	-1	i	1	i	-9.9*	40%*	i
O=C(CN1CCN(Cc2ccccc2Cl)C1=O)NC1CCCCCCC1	i	4	i	2	i	-5.2*	i	i
O=C(COC(=O)CCC1CCCC1)Nc1cccc(S(=O)(=O)N2CCOCC2)c1	i	3	i	-1	i	i	·	·
CCOc1ccc(Nc2cc(C)nc(N3CCOCC3)n2)cc1	i	0	i	-1	i	i	·	·
COc1cc(/C=C2\SC(N3CCC(C)CC3)=NC2=O)ccc1O	i	-16	i	15	i	i	·	·
CN1C2CCC1/C(=C\c1ccc(F)cc1)C(=O)/C2=C/c1ccc(F)cc1	i	3	i	-1	i	i	·	·
CC(CCc1ccc(O)cc1)NCc1ccc(Br)cc1 (configuration not stated)	i	0	i	2	i	-5.1*	i	i
O=C(NC1CCCCC1)C(c1ccc2ncccc2c1)N(Cc1cccs1)C(=O)c1cccs1 (configuration not stated)	i	-3	i	9	i	-5.5*	i	i
C#CC[N+]1(CC#Cc2ccccc2)CCCCC1	i	1	i	-1	i	-9.6*	i	i
COc1cccc(CN(C)C(=O)c2cc(-c3ccc(OC)c(OC)c3)nc3ccccc23)c1	i	3	i	·	i	i	·	·
O=C(OCCCOc1ccc(F)cc1)c1ccc(O)cc1O	i	2	i	6	i	-6*	49%*	i
COc1ccc(S(=O)(=O)NCCN2CCOCC2)c(C)c1C	i	1	i	-4	i	i	·	·
CCCCNS(=O)(=O)c1ccc(NC(=O)c2c(-c3ccccc3Cl)noc2C)cc1	i	1	i	7	i	-5*	54%*	i
CCOC(=O)CNC(=O)C1c2ccccc2Oc2ccccc21	i	-5	i	0	i	i	·	·
COc1cc(C(=O)Nc2ccn(C)n2)ccc1OC(F)F	·	2	i	0	·	·	·	·
CC(=O)c1ccc(N2CCN(CC(=O)NC(=O)NCc3ccccc3)CC2)cc1	·	-2	i	7	·	·	·	·
CC(=O)N1c2ccc(S(=O)(=O)NCC3CCC(C(=O)NCc4ccco4)CC3)cc2CC1C (configuration not stated)	i	0	i	5	i	i	·	·
Cc1ccc(CSc2nnc(C)c(=O)[nH]2)cc1	i	4	i	2	i	-7.9*	i	i
CC1=CC2=NC(=O)/C(=C\c3cc(C)n(-c4cccc(Cl)c4)c3C)C(=N)N2O1	i	3	i	-1	i	i	·	·
c1ccc(Nc2ccccc2Nc2ccccn2)nc1	i	0	i	-24	i	i	·	·
Cc1[nH]n(-c2ccccc2)c(=O)c1C(c1cccc([N+](=O)[O-])c1O)c1c(C)[nH]n(-c2ccccc2)c1=O	i	6	i	5	i	-7.2*	-6.2%*	i
CSCc1ccc(C(=O)N2CCCC(Nc3ccc(F)cc3)C2)o1 (configuration not stated)	i	3	i	0	i	-5.2*	i	i
SMILES	CHT PAM	IDE cell activ	TMEM16A act	IDE cell inh	TMEM16A inh	CHT block	CHT block conf	HEK293 CHT ctr
O=C(O)CCCc1c(-[n+]2ccccc2)[nH]c2ccccc12	i	4	i	3	i	i	·	·
CCN(CC)c1ccc2nc3c4ccccc4c(=O)cc-3oc2c1	i	·	·	·	i	i	·	·
CCCCn1c(N)c(N(CCC(C)C)C(=O)C2CCCC2)c(=O)[nH]c1=O	·	-2	i	4	·	·	·	·
COc1ccc(N2C(=O)CSC23C(=O)N(CC(=O)NC2CCCC2)c2ccccc23)cc1 (configuration not stated)	i	8	i	2	i	i	·	·
O=C(NCCCN1CCCC1=O)c1ccc(S(=O)(=O)Nc2cccc(C(F)(F)F)c2)cc1	i	4	i	-2	i	i	·	·
COc1ccc(/C=C/C(=O)NC(C)CCc2ccccc2)cc1OC (configuration not stated)	i	5	i	1	i	i	·	·
COc1ccc(C2=NN(c3ccc(C(=O)O)cc3)C(c3ccc(OC)c(OC)c3)C2)cc1 (configuration not stated)	i	5	i	-5	i	-5.3*	62%*	i
O=[N+]([O-])c1c(Nc2ccccc2O)cc(Cl)c2nonc12	i	-4	i	·	100*	-8.5*	38%*	i
CCN(CC)C(=O)C(C)OC(=O)COc1ccc(Cl)cc1C (configuration not stated)	i	0	i	4	i	i	i	i
C/C(=N\NS(=O)(=O)c1ccc(Cl)c([N+](=O)[O-])c1)c1cc2ccccc2o1	i	2	i	1	i	-7.5*	71%*	i
Cn1c2ccccc2c2cnn(CC(=O)NCCCN3CCN(c4ccccc4F)CC3)c(=O)c21	i	6	i	-2	i	-5.5*	i	i
CCOc1ccccc1NC(=O)CSc1nnc(-c2cccnc2)o1	i	-2	i	-9	i	i	·	·
O=C(c1ccncc1)c1ccc(N2CCN(C3CC(=O)N(Cc4cccs4)C3=O)CC2)cc1 (configuration not stated)	i	-3	i	-3	i	-5.6*	i	i
CCOc1cc(/C=N/NC(=O)c2ccc(CN3CCOCC3)cc2)ccc1OC	i	6	i	3	i	-9*	i	i
